Assay [1] can be described thus: inhibitors of TNFa-induced NFkB p65 translocation, primary screen, imaging, HUVEC, MLSMR starter and 10KST1 sets (AID 438;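 active = inhibition above 20% together with a positive visual image hit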;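 note: compound added about 3h40 before a 20 min TNFalpha stimulation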;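 for inhibition: signal is the nuclear over cytoplasmic p65 intensity ratio per well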). The following applies: HUVEC TNFa-induced p65 nuclear translocation; cell count: measured here: nuclei count (cytotoxicity indicator), at 2.08 µM; inhibition: at 2 µM, stronger effect = higher value, 0% TNFa-plus-vehicle, 100% no-TNFa wells.
Assay [2] is described as follows: reduction of polyQ htt aggregates in cells – imaging, exon1htt(103Q)mCFP cells, high-content imaging, primary screen (AID 483;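 active = visual image review flags a hit and inhibition of aggregation exceeds 20%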;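 note: compound exposure lasted 3 days before fixation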;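 for nuclei count: percent of the per-plate median nuclei count of sample wells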). Conditions: exon1htt(103Q)mCFP cell line, aggregate imaging, at 2 µM; inhibition of aggregation: stronger effect = higher value; nuclei count: measured here: cell count, toxicity.
A short description of assay [3]: endothelial E-selectin expression blockers – imaging, HUVEC, immunofluorescence, MLSMR starter and 10KST1 sets, primary screen (AID 487;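 active = visually confirmed hit in the image check and inhibition above 20%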;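 for inhibition: signal is fraction of cell area covered by stained E-selectin grains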;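 for nuclei count: 100% = median nuclei count of all wells on the same plate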). The following applies: HUVEC TNFalpha-induced E-selectin immunofluorescence imaging, at 2 µM; inhibition: stronger effect = higher value; nuclei count: measured here: cell number, toxicity.
Assay [4] has as its target Voltage-gated potassium channel subunit beta-2 (Rattus norvegicus) (UniProt P62483). Kind of assay: inhibitors of rat Kvbeta2 reductase activity – biochemical, NADPH fluorescence, primary screen (AID 622).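 Note: slope of raw intensity against log time taken from 70 to 1610 s.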 The following applies: recombinant KvBeta, 4-cyanobenzaldehyde reduction, at 10 µM, stronger effect = higher value.
Assay [5] has the same target. Description: enhancers of rat Kvbeta2 NADPH turnover – biochemical, NADPH fluorescence, primary screen (AID 623;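 active = NADPH fluorescence slope more negative than the mean of all samples by about 3 SD, 99.7% confidence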;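 note: fluorescence intensity change per second fitted from 20 to 320 s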). Conditions: Recombinant KvBeta, NADPH fluorescence decrease slope, 10 min; at 10 µM; stronger effect = lower value.
Assay [6] has as its target Alpha-2C adrenergic receptor (Homo sapiens) (UniProt P18825). Kind of assay: compounds altering alpha2C-coupled GIRK flux – cell-based, HEK293 alpha2C/GIRK1/2, thallium flux, primary screen (AID 624;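 active = fluorescence slope after compound addition differing from the mean of all screened samples at 99.7% confidence, in either direction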;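 note: slope of fluorescence ratio to pre-addition baseline per second over 15 to 24 s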). Conditions: thallium flux BTC fluorescence, at 10 µM, actives lie on both sides.
Assay [7] in a line: blockers of RIG-like receptor reporter activation – cell-based, Sendai virus stimulus, luciferase, 10K MLSCN set, TLR/RLR signaling modifier project, primary screen (AID 602276;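 active = inhibition at or above 50% at 10 µM; inactive = inhibition below 50%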;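 note: firefly luciferase from ISG56 promoter only with Renilla not read in this screen; 0% = Sendai virus plus DMSO and 100% = medium plus DMSO without virus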). The following applies: HEK293 RL24 IRF3 luciferase reporter, at 10 µM, stronger effect = higher value. A general note: Reporter assays use an easily measured gene product as a stand-in for the process of interest.

The nature of assay [8]: TLR3 IRF3 reporter activation blockers – cell-based, poly I:C stimulus, luciferase, 10K MLSCN set, primary screen (AID 602277;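 active = inhibition of the reporter signal at or above 50%; inactive = inhibition below 50%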). Conditions: HEK293-TLR3 RL24 IRF3 luciferase reporter, at 10 µM, stronger effect = higher value.

Activity calls are given as the source filed them.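 Rule for the calls, unless noted: active = fluorescence slope higher than the sample average by over 3 SD (cut at about -0.22 in these data, passing the limit was not always enough); inactive = the rest.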

Voltage-gated potassium channel subunit beta-2 (Rattus norvegicus), sequence (P62483 whole entry, looked up): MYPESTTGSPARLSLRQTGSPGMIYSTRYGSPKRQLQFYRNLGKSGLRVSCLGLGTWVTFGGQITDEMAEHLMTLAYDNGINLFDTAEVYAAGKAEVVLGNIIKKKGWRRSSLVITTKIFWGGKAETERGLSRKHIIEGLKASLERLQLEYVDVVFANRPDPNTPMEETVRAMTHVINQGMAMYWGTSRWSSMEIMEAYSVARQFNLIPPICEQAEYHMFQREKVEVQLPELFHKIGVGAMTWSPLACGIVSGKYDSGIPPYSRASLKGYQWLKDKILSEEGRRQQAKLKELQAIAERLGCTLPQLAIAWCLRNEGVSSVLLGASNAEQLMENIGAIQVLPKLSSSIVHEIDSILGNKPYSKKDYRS
Alpha-2C adrenergic receptor (Homo sapiens), sequence (P18825 whole entry, looked up): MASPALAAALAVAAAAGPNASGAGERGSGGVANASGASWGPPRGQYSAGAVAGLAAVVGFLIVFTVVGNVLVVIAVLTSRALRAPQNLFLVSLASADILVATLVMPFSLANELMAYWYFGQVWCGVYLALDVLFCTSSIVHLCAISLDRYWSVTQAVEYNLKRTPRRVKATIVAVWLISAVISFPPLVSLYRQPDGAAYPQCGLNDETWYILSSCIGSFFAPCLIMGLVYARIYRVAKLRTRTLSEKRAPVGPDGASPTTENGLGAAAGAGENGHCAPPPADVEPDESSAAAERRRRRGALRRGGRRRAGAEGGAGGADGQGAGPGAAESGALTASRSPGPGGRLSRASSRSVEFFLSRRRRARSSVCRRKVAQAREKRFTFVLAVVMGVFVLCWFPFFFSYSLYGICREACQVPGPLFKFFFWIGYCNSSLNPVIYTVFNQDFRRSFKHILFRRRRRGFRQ

By inhibition is commonly meant the drop in the measured response relative to a control, in per cent. As to `CCOc1ccc(C(=O)N2CCN(C(=O)c3ccco3)CC2)cc1OCC`, the cell count in assay [1] was 558. Also, the inhibition in assay [1] was -2.7% (inactive); in assay [3], 28.1% (inactive); in assay [7], 12% (inactive); in assay [8], 21.2% (inactive). Moreover, the inhibition of aggregation in assay [2] was -6.8% (inactive). Moreover, the results for the nuclei count in assay [2] and in assay [3] were 111% and 93.4%, respectively. For the same compound, in assay [4], the fluorescence slope was -0.367 (inactive). The NADPH fluorescence slope in assay [5] is 4.3e-05 (inactive). The slope in assay [6] is 0.00675 (inactive).

As for `CC(=O)c1ccc(NC(=O)C2CCN(S(=O)(=O)c3cccc4cccnc34)CC2)cc1`, the cell count in assay [1] amounted to 591. Moreover, the inhibition in assay [1] is 8.3% (inactive); in assay [3], -11.2% (inactive); in assay [7], 14.2% (inactive); in assay [8] it was 32.1% (inactive). Also, in assay [2], the inhibition of aggregation was -7.6% (inactive). The nuclei count in assay [2] turned out to be 102%; in assay [3] it was 115%. For the same compound, the fluorescence slope in assay [4] was -0.559 (inactive). Moreover, in assay [5], the NADPH fluorescence slope is -1.3e-05 (inactive). Moreover, the slope in assay [6] was 0.0063 (inactive).

Consider `Cc1ccc(C(=O)NCc2ccc3c(c2)OCO3)cc1S(=O)(=O)N1CCCCC1`, for which the cell count in assay [1] came out at 437. The inhibition is 4.7% (inactive) in assay [1], -39.8% (inactive) in assay [3], -2.9% (inactive) in assay [7] and -10.9% (inactive) in assay [8]. Further, in assay [2], the inhibition of aggregation is -2.6% (inactive). Besides, the nuclei count in assay [2] amounted to 99.9%; in assay [3], 113%. Besides, in assay [4], the fluorescence slope is -0.451 (inactive). In assay [5], the NADPH fluorescence slope is 4.6e-05 (inactive). Also, the slope in assay [6] is 0.00487 (inactive).

Regarding `Nc1nc(N2C(=O)C3CC=CCC3C2=O)nn1-c1ccccc1` (centres undefined), in assay [1], the cell count came to 444. Further, the inhibition in assay [1] was 20.1% (inactive); in assay [3] it was -23.5% (inactive); in assay [7] it was -8.69% (inactive); in assay [8], 23.3% (inactive). Also, the inhibition of aggregation in assay [2] is -11.6% (inactive). Also, the nuclei count in assay [2] amounted to 109%; in assay [3], 132%. Moreover, in assay [4], the fluorescence slope was -0.474 (inactive). Moreover, in assay [5], the NADPH fluorescence slope is 2.4e-05 (inactive). Moreover, in assay [6], the slope is 0.00364 (inactive).

For `O=C1CC(c2ccc(F)c(Br)c2)C2=C(CCCC2=O)N1` (centres undefined), the cell count in assay [1] came to 334. For the same compound, the inhibition in assay [1] is -6.7% (inactive); in assay [3], -63% (inactive); in assay [7] it was -0.311% (inactive); in assay [8], 26.9% (inactive). In addition, the inhibition of aggregation in assay [2] is -9.9% (inactive). For the same compound, the nuclei count in assay [2] came to 113%; in assay [3] it was 108%. Further, in assay [4], the fluorescence slope is -0.327 (inactive). For the same compound, the NADPH fluorescence slope in assay [5] was 4e-06 (inactive). For the same compound, the slope in assay [6] was 0.00275 (inactive).

On to `O=C1CCc2cc(S(=O)(=O)N3CCC(C(=O)Nc4nccs4)CC3)ccc2N1`, for which the cell count in assay [1] was 821. For the same compound, the inhibition in assay [1] was 3.9% (inactive); in assay [3], -38.5% (inactive); in assay [7], 18.5% (inactive); in assay [8], 28.2% (inactive). In assay [2], the inhibition of aggregation is -29.1% (inactive). In addition, the nuclei count in assay [2] was 105%; in assay [3], 102%. For the same compound, in assay [4], the fluorescence slope was -0.593 (inactive). In assay [5], the NADPH fluorescence slope is -4.4e-05 (inactive). Besides, in assay [6], the slope is 0.00714 (inactive).

With `O=C(COc1ccccc1)NCC(c1cccs1)N1CCOCC1` (centres undefined), the cell count in assay [1] stood at 412. The inhibition in assay [1] was 9% (inactive); in assay [3], -82.3% (inactive); in assay [7], -14.3% (inactive); in assay [8] it was -11.6% (inactive). Further, the inhibition of aggregation in assay [2] is 2% (inactive). Also, the nuclei count was determined as 101% in assay [2] and 112% in assay [3]. Further, in assay [4], the fluorescence slope is -0.453 (inactive). Besides, the NADPH fluorescence slope in assay [5] was 0.000103 (inactive). Also, the slope in assay [6] is 0.00649 (inactive).

For `Cc1noc(C)c1CSc1ccccc1C(=O)N1CCN(c2ccccc2)CC1`, the cell count in assay [1] was determined as 427. For the same compound, the inhibition was -1.2% (inactive) in assay [1], 14.6% (inactive) in assay [3], 1.46% (inactive) in assay [7] and 7.95% (inactive) in assay [8]. In assay [2], the inhibition of aggregation was -3.3% (inactive). For the same compound, the results for the nuclei count in assay [2] and in assay [3] were 95.9% and 105%, respectively. For the same compound, the fluorescence slope in assay [4] is -0.482 (inactive). Further, in assay [5], the NADPH fluorescence slope was 1.7e-05 (inactive). Moreover, the slope in assay [6] is 0.00481 (inactive).

As for `C=CCNS(=O)(=O)c1ccc2nsnc2c1`, in assay [1], the cell count was 383. Besides, the inhibition is 2.2% (inactive) in assay [1], -33.6% (inactive) in assay [3], -4.18% (inactive) in assay [7] and -2.28% (inactive) in assay [8]. Also, the inhibition of aggregation in assay [2] is 6.3% (inactive). For the same compound, the nuclei count amounted to 89.1% in assay [2] and 121% in assay [3]. Further, in assay [4], the fluorescence slope was -0.508 (inactive). For the same compound, the NADPH fluorescence slope in assay [5] was -3.2e-05 (inactive). In addition, the slope in assay [6] is 0.0046 (inactive).

Consider `Cc1ccc(C)c(S(=O)(=O)C(C#N)c2nc3ccccc3nc2N2CC(C)OC(C)C2)c1` (centres undefined), for which the cell count in assay [1] turned out to be 358. Moreover, the inhibition in assay [1] is -4.1% (inactive); in assay [3], -84.3% (inactive); in assay [7], 32.7% (inactive); in assay [8], 2.87% (inactive). Besides, the inhibition of aggregation in assay [2] is -3.8% (inactive). Also, the nuclei count in assay [2] stood at 103%; in assay [3], 125%. Further, the fluorescence slope in assay [4] was -0.494 (inactive). For the same compound, the NADPH fluorescence slope in assay [5] was -1.6e-06 (inactive). Also, the slope in assay [6] is 0.00382 (inactive).

Consider `Cc1ccccc1NC(=O)C1CCCN(S(=O)(=O)c2cnc[nH]2)C1` (centres undefined), for which the cell count in assay [1] is 726. Further, the inhibition in assay [1] was -11% (inactive); in assay [3], -26.7% (inactive); in assay [7], 10.6% (inactive); in assay [8], 32.6% (inactive). In addition, the inhibition of aggregation in assay [2] is 21.2% (inactive). For the same compound, the nuclei count was 109% in assay [2] and 124% in assay [3]. In addition, the fluorescence slope in assay [4] is -0.564 (inactive). In addition, in assay [5], the NADPH fluorescence slope is -2e-05 (inactive). For the same compound, in assay [6], the slope was 0.0067 (inactive).

For `CCN(CC)S(=O)(=O)c1ccc(Br)c(OC)c1`, in assay [1], the cell count stood at 374. Besides, the inhibition in assay [1] was 4.5% (inactive); in assay [3] it was -15.1% (inactive); in assay [7], 18.3% (inactive); in assay [8] it was 34.5% (inactive). The inhibition of aggregation in assay [2] was -7.1% (inactive). Also, the results for the nuclei count in assay [2] and in assay [3] were 100% and 107%, respectively. Moreover, in assay [4], the fluorescence slope is -0.371 (inactive). Besides, in assay [5], the NADPH fluorescence slope is -5.2e-05 (inactive). The slope in assay [6] was 0.00493 (inactive).

`CC1(C)NC(=O)N(CC(O)CN2CCCC2)C1=O` (centres undefined): the cell count in assay [1] stood at 317. The inhibition in assay [1] is -4.8% (inactive); in assay [3], -48.6% (inactive); in assay [7], 6.37% (inactive); in assay [8] it was -4.68% (inactive). Moreover, the inhibition of aggregation in assay [2] is 4.1% (inactive). For the same compound, the nuclei count was found to be 85.6% in assay [2] and 72.8% in assay [3]. In addition, in assay [4], the fluorescence slope was -0.543 (inactive). Besides, the NADPH fluorescence slope in assay [5] was 4.5e-05 (inactive). Further, the slope in assay [6] is 0.00702 (inactive).

In the case of `Cc1[nH]nc2c1C(=O)CC(C)(C)C2`, in assay [1], the cell count worked out at 416. In addition, the inhibition in assay [1] is -4.9% (inactive); in assay [3] it was -24.4% (inactive); in assay [7], -3.34% (inactive); in assay [8], 17.1% (inactive). Besides, in assay [2], the inhibition of aggregation was -16.7% (inactive). The nuclei count in assay [2] was 118%; in assay [3], 117%. The fluorescence slope in assay [4] was -0.347 (inactive). In addition, the NADPH fluorescence slope in assay [5] is -1.7e-05 (inactive). Further, the slope in assay [6] is 0.0065 (inactive).

(Values after PubChem BioAssay.)
